Measured values published in PubChem BioAssay (NCI).
About 83,000 compounds went through this panel and 20% of them were active in at least one assay; those are over-represented in the sample as a whole.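 Treatment: one concentration, 48 hours, 96-well format. Scoring: percent growth, with anything below 10 considered active.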 Unmarked numbers belong to inactive results. Calls of active or inactive are those of the source.

Experiments:
Test in all cases: NCI-60 one-dose screen, 48 h (100 = growth as untreated, 0 = no growth, -100 = all killed)
HCT-15 colon = settings: 10 µM unless noted
HT29 colon = settings: 10 µM unless noted
SNB-75 CNS = settings: 10 µM unless noted
U251 CNS = settings: 10 µM unless noted
PC-3 prostate = settings: 10 µM unless noted
SK-MEL-5 melanoma = settings: 10 µM unless noted
UACC-62 melanoma = settings: 10 µM unless noted
LOX IMVI melanoma = settings: 10 µM
SK-MEL-28 melanoma = settings: 10 µM unless noted
SK-MEL-2 melanoma = settings: 10 µM unless noted
EKVX NSCLC = settings: 10 µM unless noted
UO-31 renal = settings: 10 µM unless noted
TK-10 renal = settings: 10 µM unless noted
CAKI-1 renal = settings: 10 µM unless noted
A498 renal = settings: 10 µM unless noted
CCRF-CEM leukemia = settings: 10 µM unless noted
MOLT-4 leukemia = settings: 10 µM unless noted
ACHN renal = settings: 10 µM unless noted
SN12C renal = settings: 10 µM unless noted

SMILES	growth (HCT-15 colon)	growth (HT29 colon)	growth (SNB-75 CNS)	growth (U251 CNS)	growth (PC-3 prostate)	growth (SK-MEL-5 melanoma)	growth (UACC-62 melanoma)	growth (LOX IMVI melanoma)	growth (SK-MEL-28 melanoma)	growth (SK-MEL-2 melanoma)	growth (EKVX NSCLC)	growth (UO-31 renal)	growth (TK-10 renal)	growth (CAKI-1 renal)	growth (A498 renal)	growth (CCRF-CEM leukemia)	growth (MOLT-4 leukemia)	growth (ACHN renal)	growth (SN12C renal)
CCCCSc1nc(NCCc2c[nH]c3ccccc23)c(C#N)c(-c2ccc(F)cc2)n1	28.8%	25.4%	74.2%	45.6%	28.5%	37.6%	61.4%	36.1%	81.4%	72%	40.9%	56.3%	107%	48.2%	103%	36.5%	36.5%		
CC(=O)OC[C@@]1(C)C2CC[C@]3(C)C(CC=C4C5CC(C)(C)CC[C@]5(C(=O)Nc5ccc(Br)cc5)CC[C@]43C)[C@@]2(C)C[C@@H](OC(C)=O)[C@@H]1OC(C)=O (some centres not stated)	30.6%	27%	56.1%	38.5%	35.5%	8.44% (active)	44.1%	12.2%	72.3%	42.2%	32.8%	37.2%	45.7%	42%	64.3%	28.7%	38%	39%	
COc1ccc(C(=O)/C=C/c2ccc3ccccc3c2)cc1S(N)(=O)=O	-87.1% (active)	-26.5% (active)	-15.5% (active)	-96.3% (active)	-11.9% (active)		-55.6% (active)	-89.1% (active)	-41.5% (active)	53.4%	-73.4% (active)	-87.2% (active)	-82.3% (active)	2.11% (active)	97.2%	5.96% (active)		-92.2% (active)	-43.7% (active)
O=c1[nH]c2ccccc2cc1CSc1cccc(Nc2nccc(-c3ccc4ccccc4c3)n2)c1	65.1%	81.8%	84.6%	81.9%	71%	63.8%	95.2%	87.4%	106%	98.3%	95.4%			81.2%	106%	46.8%	65.9%		
CC(C)CSc1nc(NCCc2c[nH]c3ccccc23)c(C#N)c(-c2ccccc2)n1	22.6%	4.54% (active)	82.8%	33.5%	17.8%	27.3%	77.3%	33.3%	87.3%	75.6%	39.7%	72.2%	110%	50.8%	67.9%	30.2%	30.7%	69.3%	
Cc1cc(=O)oc2cc(OCCCCOc3ccc(/C=C/C(=O)Nc4ccccc4N)cc3)ccc12	75.8%	91.4%	67%	60.2%	61%	-66.1% (active)	69.2%	0.965% (active)	81.2%	111%	60.3%	23.3%	112%	59.8%	84.1%	10.9%	27.8%	68.2%	
NS(=O)(=O)c1ccc(-n2cc(-c3cccc(NC(=O)c4cc(N5CCOCC5)cc(C(F)(F)F)c4)c3)nn2)cc1	105%	103%	33.1%	7.62% (active)	70.6%		41.1%	46.8%	36.9%	61.9%	70.5%	80.3%	86.3%	57%	104%	93.9%		80.4%	35.1%
CC1=C(C(=O)OC(C)C)C(c2cccc(O)c2)NC(=S)N1 (configuration not stated)	106%	102%	105%	103%	107%	98.8%	91.3%		103%	111%	99.6%	92%		89.9%	125%	98.6%	96.1%	98.1%	102%
COc1ccc(N2N=C(c3ccc4c(c3)OCO4)CC2c2cccc(NC(=O)CCCNS(=O)(=O)c3ccc(F)cc3)c2)cc1 (configuration not stated)	57.8%	61.3%	50.6%	59.2%	42.5%	48%	66.4%	66.4%	75.4%	73.5%	52.1%	56.2%	66.8%	49%	67.6%	53.5%	33.4%	59.2%	
O=c1[nH]c2ccccc2cc1CSc1nccc(-c2ccc3ccccc3c2)n1	29%	44.3%	86.6%	65.2%	50%	57.2%	60.9%	67.1%	86.3%	84.5%	49.4%	78.6%	83%		114%	33.1%	21.9%	95.8%	
